The supplement of paper PMC11732987, “Enantioselective OTUD7B fragment discovery through chemoproteomics screening and high-throughput optimisation” (Communications Chemistry, 2025)

Key:
Assay in all cases: log2 ratio of Biotin-Ahx-Ub-VS probe labelling (fragment/DMSO); higher = less target engagement (more negative = stronger competition), active = hit call of the paper (q ≤ 0.05, log2 ratio ≤ -1)
Conditions in all cases: compound concentration: 200 uM; treatment time: 3 h
[1] = target: T1, USP19 (UniProt O94966)
T1 sequence (whole entry): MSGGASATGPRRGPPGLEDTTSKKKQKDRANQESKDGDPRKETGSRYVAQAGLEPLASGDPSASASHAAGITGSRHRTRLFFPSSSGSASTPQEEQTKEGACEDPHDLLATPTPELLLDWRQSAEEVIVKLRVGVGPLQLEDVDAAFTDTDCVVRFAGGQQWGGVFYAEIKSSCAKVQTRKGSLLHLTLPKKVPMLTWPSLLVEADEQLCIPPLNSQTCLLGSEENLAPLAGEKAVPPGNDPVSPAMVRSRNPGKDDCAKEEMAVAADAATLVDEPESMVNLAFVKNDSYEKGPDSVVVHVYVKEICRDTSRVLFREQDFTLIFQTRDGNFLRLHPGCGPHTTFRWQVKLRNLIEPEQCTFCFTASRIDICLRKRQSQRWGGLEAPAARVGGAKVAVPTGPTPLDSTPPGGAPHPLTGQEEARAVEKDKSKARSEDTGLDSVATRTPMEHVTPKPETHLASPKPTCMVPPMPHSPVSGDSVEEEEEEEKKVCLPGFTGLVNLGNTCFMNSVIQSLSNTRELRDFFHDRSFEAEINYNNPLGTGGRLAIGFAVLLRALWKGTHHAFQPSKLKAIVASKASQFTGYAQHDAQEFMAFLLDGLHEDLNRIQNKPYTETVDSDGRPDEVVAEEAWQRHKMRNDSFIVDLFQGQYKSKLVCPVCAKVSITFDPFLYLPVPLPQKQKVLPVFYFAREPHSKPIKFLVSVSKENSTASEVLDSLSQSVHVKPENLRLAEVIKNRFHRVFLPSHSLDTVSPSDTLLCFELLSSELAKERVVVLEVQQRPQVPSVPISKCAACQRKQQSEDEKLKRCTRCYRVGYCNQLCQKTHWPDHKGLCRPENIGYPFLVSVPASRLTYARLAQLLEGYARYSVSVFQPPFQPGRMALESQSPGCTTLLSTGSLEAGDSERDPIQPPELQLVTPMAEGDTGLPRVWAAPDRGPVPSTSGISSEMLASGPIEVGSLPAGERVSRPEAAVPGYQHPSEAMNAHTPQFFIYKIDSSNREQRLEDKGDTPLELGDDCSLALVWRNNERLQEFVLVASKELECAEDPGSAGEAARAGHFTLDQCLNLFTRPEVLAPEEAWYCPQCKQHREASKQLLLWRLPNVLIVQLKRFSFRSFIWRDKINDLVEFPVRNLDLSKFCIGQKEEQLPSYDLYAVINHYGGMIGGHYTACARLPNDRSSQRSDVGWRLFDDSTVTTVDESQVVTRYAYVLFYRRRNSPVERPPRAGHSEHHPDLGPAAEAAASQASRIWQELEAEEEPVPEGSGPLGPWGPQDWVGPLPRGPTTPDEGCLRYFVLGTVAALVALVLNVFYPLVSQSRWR
How it was run: (§1)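 Fragment (200 µM) or vehicle was incubated for 3 h with triplicate HEK293T lysate samples of 495 µg, which were then treated with Biotin-Ahx-Ub-VS at 0.5 µM final for 1 h. Labelled DUBs were enriched on NeutrAvidin, digested with LysC and trypsin, and analysed by diaPASEF LC-MS/MS. Values are average log2 fragment/vehicle ratios from an unpaired t-test on global-median-normalised Spectronaut label-free quantities, using proteins with ≥2 unique peptides.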

[2] = target: T2, USP22 (UniProt Q9UPT9)
T2 sequence (whole entry): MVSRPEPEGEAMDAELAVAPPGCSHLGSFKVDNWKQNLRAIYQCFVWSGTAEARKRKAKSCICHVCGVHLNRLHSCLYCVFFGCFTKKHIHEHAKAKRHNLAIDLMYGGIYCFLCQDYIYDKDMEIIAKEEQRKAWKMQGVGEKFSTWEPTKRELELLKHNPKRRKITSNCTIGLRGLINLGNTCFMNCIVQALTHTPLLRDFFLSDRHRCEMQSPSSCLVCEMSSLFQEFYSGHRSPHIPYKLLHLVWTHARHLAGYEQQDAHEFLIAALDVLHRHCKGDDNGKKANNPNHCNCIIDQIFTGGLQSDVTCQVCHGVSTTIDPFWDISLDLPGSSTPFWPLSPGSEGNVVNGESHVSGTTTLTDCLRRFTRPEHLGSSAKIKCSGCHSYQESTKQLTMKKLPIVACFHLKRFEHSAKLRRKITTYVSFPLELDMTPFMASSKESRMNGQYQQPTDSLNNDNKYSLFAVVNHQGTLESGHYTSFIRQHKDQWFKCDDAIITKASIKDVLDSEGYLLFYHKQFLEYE
How it was run: as §1

[3] = target: USP24 (UniProt Q9UPU5)
Chain of USP24 (Q9UPU5 whole entry): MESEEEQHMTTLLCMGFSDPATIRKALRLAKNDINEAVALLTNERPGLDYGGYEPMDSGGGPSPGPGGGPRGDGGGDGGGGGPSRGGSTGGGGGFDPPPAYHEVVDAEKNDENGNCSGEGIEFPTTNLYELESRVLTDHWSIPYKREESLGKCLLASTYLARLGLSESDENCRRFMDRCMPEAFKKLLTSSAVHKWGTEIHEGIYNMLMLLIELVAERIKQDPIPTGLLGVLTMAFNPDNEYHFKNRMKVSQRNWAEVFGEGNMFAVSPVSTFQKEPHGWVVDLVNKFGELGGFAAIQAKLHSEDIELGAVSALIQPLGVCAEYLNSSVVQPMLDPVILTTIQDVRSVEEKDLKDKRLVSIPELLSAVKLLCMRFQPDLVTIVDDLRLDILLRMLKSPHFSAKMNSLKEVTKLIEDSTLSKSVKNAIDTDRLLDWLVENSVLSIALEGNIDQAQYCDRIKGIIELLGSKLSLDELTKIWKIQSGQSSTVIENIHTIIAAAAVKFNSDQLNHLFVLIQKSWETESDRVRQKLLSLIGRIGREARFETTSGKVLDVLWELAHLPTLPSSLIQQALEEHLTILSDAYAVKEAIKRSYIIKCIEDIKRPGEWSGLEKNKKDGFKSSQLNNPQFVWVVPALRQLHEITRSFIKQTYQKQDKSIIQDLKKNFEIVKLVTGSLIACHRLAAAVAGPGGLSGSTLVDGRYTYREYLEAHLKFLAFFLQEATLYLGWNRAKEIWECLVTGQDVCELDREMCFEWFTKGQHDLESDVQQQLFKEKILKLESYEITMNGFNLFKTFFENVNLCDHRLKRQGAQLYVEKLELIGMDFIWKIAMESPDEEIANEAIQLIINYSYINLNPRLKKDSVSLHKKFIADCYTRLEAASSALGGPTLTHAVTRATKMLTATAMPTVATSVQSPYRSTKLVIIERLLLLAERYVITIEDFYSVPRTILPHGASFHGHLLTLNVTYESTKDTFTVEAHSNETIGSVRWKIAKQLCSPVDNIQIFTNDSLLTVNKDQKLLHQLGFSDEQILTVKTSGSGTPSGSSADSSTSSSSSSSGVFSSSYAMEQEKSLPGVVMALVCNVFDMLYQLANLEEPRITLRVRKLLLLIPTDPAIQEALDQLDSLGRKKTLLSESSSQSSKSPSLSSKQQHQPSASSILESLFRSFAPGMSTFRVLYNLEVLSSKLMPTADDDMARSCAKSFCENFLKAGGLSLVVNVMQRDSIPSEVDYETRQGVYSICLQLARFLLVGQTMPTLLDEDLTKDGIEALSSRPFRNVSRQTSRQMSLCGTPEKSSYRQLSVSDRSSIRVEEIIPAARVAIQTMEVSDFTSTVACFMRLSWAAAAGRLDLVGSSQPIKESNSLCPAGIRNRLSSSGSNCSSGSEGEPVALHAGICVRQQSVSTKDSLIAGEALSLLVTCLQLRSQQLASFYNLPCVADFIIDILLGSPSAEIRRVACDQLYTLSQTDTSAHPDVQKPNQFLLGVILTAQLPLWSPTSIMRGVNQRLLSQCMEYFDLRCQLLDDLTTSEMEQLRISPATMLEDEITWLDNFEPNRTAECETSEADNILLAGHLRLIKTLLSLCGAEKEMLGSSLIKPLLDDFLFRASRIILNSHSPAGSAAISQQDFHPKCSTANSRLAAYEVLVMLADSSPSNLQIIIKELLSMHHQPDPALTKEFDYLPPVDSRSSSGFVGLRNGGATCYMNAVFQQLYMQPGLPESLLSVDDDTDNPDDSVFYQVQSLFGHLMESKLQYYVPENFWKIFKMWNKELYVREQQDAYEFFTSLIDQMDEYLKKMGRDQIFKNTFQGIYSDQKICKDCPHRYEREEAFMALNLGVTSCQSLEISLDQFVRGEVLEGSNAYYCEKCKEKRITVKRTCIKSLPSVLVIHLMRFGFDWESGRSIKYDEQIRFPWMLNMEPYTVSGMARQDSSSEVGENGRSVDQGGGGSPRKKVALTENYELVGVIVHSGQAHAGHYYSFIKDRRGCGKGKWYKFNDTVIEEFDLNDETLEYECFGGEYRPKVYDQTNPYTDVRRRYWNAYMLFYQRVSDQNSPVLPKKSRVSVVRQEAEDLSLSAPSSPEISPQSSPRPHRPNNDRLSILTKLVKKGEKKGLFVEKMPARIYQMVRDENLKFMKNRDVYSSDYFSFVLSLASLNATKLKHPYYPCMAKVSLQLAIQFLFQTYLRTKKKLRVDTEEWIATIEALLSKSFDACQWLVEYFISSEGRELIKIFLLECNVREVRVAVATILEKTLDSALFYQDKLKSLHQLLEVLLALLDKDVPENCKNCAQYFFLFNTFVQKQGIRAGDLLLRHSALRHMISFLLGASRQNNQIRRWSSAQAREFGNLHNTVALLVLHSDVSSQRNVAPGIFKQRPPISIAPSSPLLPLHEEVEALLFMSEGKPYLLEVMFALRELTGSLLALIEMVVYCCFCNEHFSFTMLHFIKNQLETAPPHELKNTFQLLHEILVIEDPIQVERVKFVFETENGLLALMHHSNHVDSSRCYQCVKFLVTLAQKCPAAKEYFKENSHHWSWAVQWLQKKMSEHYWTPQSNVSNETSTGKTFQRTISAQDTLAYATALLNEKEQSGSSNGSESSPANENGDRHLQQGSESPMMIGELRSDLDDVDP
How it was run: as §1

[4] = target: T3, USP25 (UniProt Q9UHP3)
T3 sequence (whole entry): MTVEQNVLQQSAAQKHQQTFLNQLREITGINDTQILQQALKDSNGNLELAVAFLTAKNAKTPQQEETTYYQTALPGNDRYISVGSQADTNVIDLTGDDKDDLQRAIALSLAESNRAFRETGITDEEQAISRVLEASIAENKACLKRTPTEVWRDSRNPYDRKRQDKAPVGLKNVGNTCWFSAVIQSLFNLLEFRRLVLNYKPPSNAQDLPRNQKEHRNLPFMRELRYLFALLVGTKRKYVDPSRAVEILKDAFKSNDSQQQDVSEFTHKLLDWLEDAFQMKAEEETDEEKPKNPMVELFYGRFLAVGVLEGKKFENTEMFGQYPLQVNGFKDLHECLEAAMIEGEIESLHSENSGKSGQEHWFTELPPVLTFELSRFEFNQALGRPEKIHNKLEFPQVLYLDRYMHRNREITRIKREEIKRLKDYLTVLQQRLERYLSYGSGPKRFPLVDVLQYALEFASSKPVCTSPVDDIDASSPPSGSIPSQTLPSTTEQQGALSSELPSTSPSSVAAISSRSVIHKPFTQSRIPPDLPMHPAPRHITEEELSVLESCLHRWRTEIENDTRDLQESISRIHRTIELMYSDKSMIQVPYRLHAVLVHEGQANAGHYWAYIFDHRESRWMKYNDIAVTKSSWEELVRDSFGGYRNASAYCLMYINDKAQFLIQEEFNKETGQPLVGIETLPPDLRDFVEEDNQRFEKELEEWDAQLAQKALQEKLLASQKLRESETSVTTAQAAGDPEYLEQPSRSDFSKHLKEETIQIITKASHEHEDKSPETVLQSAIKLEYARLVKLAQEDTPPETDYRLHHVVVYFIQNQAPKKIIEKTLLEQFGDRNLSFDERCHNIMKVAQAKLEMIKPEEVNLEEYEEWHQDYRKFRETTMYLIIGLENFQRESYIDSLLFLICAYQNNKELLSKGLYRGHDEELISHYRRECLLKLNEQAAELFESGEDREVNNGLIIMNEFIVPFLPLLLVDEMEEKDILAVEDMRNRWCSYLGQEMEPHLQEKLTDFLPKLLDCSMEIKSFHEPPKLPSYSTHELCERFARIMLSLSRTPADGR
How it was run: as §1

[5] = target: T4, USP28 (UniProt Q96RU2)
T4 sequence (whole entry): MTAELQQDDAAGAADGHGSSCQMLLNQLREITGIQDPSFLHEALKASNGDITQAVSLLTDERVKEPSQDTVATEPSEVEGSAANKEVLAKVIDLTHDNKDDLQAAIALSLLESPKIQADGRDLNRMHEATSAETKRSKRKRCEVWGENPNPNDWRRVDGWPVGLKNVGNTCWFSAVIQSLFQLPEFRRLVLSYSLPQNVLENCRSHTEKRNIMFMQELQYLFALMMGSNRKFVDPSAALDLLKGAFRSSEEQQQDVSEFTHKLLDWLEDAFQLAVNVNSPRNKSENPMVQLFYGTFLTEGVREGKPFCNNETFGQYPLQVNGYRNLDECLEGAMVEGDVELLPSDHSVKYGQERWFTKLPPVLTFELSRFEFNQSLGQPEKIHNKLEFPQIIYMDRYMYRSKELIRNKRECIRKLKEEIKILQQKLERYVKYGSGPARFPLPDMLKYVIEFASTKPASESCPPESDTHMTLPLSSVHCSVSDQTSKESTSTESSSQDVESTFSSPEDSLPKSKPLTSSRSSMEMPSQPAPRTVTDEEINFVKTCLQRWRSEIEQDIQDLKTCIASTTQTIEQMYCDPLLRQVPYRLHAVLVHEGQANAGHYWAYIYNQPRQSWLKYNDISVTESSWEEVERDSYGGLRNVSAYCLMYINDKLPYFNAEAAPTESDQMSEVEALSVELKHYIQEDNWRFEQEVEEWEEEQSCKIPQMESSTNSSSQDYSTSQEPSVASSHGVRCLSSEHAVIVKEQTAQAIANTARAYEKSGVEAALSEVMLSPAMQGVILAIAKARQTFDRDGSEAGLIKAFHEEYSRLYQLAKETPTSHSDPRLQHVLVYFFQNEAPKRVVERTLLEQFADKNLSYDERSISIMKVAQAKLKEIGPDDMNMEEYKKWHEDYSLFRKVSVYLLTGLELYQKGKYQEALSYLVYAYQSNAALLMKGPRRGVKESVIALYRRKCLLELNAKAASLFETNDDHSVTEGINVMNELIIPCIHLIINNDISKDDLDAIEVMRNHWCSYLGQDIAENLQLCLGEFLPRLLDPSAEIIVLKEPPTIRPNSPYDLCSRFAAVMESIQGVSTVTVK
How it was run: as §1

Measured: log2 ratio of Biotin-Ahx-Ub-VS probe labelling

O=C(CCl)N1CCOCC1C1CC1 (stereo not given)
inactive: [1] -0.0224 | [2] 0.0159 | [3] -0.173 | [4] -0.127 | [5] -0.304
